# Assay results reported in PubChem BioAssay (NCATS).
# Results filed as inconclusive are left out. Where a call stands in place of a potency, no number is given. Calls of active or inactive are those of the source. The call rests on the fitted dose curve; in most records, active means well fitted inhibition curve with a large enough effect; inconclusive means small, poorly fitted or top-dose-only effect; inactive means flat fitted curve, though single readings scatter.
# Tested on: Zika virus NS2B-NS3 protease
# Assay: Primary screen GU AMC qHTS for Zika virus inhibitors (AID 1347154); further: nearly all actives have a fitted effect of over 70% in size
# Settings: Zika NS2B-NS3 unlinked protease, AMC fluorogenic substrate; series mostly up to 54.1 µM
# Procedure, shortened: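 Unlinked Zika NS2B hydrophilic domain/NS3 protease domain noncovalent complex (25 nM final) in 10 mM Tris-HCl pH 8.0, 0.01% Tween 20, with AMC peptide substrate. Fluorescence (ex 340, em 450 nm) change over 15 min, room temperature; percent inhibition fitted to 4-parameter Hill equation.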
row,Structure (SMILES),Potency
1,CC(C)(CO)[C@@H](O)C(=O)NCCCO,inactive
2,O=C(N/N=C/c1ccccc1O)c1ccncc1,inactive
3,CNC(=O)CN(CCN(CCN(CC(=O)[O-])CC(=O)NC)CC(=O)[O-])CC(=O)[O-].O.[Gd+3],inactive
4,CCCN1CCCC[C@H]1C(=O)Nc1c(C)cccc1C,inactive
5,C=C1C[C@H]2[C@@H]3C=C(C)C4=CC(=O)CC[C@]4(C)[C@H]3CC[C@]2(C)[C@@]1(OC(C)=O)C(C)=O,inactive
6,C=C(CC)C(=O)c1ccc(OCC(=O)O)c(Cl)c1Cl,inactive
7,OC[C@H]1O[C@@H](n2cnc3c(=S)nc[nH]c32)[C@H](O)[C@@H]1O,inactive
8,CCOC(=O)/C=C(C)/C=C/C=C(C)/C=C/c1c(C)cc(OC)c(C)c1C,inactive
9,CC(=O)Oc1ccc(C(c2ccc(OC(C)=O)cc2)c2ccccn2)cc1,inactive
10,CC(C)(Oc1ccc(Cl)cc1)C(=O)O,inactive
11,CCCCCC=CCC=CCCCCCCCC(=O)OCC,inactive
12,CC(=O)OCC(=O)[C@@]1(OC(C)=O)[C@@H](C)C[C@H]2[C@@H]3C[C@H](F)C4=CC(=O)C=C[C@]4(C)[C@@]3(F)[C@@H](O)C[C@@]21C,inactive
13,Cc1ccc(O)c2ncccc12,inactive
14,CCCCCCc1ccc(O)cc1O,inactive
15,NC[C@H]1O[C@H](O[C@H]2[C@H](O)[C@@H](O[C@H]3O[C@H](CO)[C@@H](O)[C@H](N)[C@H]3O)[C@H](N)C[C@@H]2N)[C@H](N)[C@@H](O)[C@@H]1O,inactive
16,Cc1c(N(C)CS(=O)(=O)O)c(=O)n(-c2ccccc2)n1C,inactive
